Assay results taken from PubChem BioAssay.
A number with no mark means an inactive call. This is one part of the list. The source made the active and inactive calls.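 How the source made its calls, unless noted: active means mean inhibition above a set limit taken from the earlier primary screen (cut at about 13% in these data); inactive means the rest.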

What was measured:
[1] = molecular target: Protein-arginine deiminase type-4 (Homo sapiens) (UniProt Q9UM07); experiment: protein arginine deiminase 4 blockade, retest – biochemical, fluorescence polarization, confirmation (AID 488796;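 active means mean inhibition across replicates above the hit cutoff set by the earlier primary screen, cut at about 15% in these data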;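 further: inhibitors block active-site labeling by the probe so polarization falls; 0% = PAD4 with probe and DMSO and 100% = probe without PAD4 enzyme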); conditions: recombinant PAD4, RCA probe fluorescence polarization; at 6.36 µM; stronger effect = higher value
Protein-arginine deiminase type-4 (Homo sapiens), sequence (Q9UM07 whole entry, looked up): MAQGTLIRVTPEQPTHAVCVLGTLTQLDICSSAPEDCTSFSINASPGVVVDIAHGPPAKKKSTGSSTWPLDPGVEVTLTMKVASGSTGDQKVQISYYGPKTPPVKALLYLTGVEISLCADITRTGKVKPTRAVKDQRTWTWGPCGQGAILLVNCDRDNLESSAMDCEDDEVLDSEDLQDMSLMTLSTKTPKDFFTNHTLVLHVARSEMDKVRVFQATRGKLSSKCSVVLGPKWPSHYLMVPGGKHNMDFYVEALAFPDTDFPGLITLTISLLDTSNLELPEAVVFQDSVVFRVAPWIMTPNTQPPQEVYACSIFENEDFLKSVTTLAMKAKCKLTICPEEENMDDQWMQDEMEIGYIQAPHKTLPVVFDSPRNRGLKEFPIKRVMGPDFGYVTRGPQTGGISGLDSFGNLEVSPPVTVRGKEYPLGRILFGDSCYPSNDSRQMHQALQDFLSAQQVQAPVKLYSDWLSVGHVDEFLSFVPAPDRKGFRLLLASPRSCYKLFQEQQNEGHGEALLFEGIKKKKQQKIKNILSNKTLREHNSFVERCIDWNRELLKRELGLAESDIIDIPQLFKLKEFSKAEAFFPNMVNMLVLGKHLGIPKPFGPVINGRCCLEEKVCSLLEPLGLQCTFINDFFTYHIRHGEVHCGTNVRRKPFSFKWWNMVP

[2] = reduced OD of T4-infected AddAB+ E. coli – absorbance, E. coli V3065, T4 phage, triplicate, AddAB inhibitor project, confirmation (AID 488942);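 further: higher means less bacterial growth since AddAB block lets phage replicate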; conditions: E. coli V3065 expressing H. pylori AddAB, at 11.9 µM, stronger effect = higher value, T4 phage with gene 2 nonsense mutations
[3] = reduced OD of phage-infected RecBCD+ V66 E. coli – absorbance, mutant T4 phage, counter-screen for AddAB inhibitor project (AID 488955;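 active means mean inhibition above the mean of solvent-only control wells plus 3 SD, cut at about 4% in these data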;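 further: optical density read after an 18 h incubation at 37 °C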); conditions: OD growth, at 11.9 µM, stronger effect = higher value
[4] = bacterial growth inhibitors – absorbance, counter-screen for AddAB inhibitor project, confirmation (AID 488956; in the data active means inhibition above about 25%); conditions: bacterial viability, absorbance (AddAB counterscreen); at 11.9 µM; stronger effect = higher value
[5] = reduced OD of V66 E. coli with T4 gene 2 phage – absorbance, RecBCD inhibitor project, confirmation (AID 651982;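 active means mean inhibition over triplicates exceeding the hit threshold derived in the original primary screen, cut at about 11% in these data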); conditions: E. coli V66 + T4 2- phage, growth OD; at 11.9 µM; stronger effect = higher value
[6] = bacterial growth inhibition – absorbance, high throughput, counter-screen for RecBCD inhibitor project (AID 651983; in the data active means inhibition above about 20%;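 further: E. coli strain V66 grown with compound alone and no phage infection; 0% = bacteria with DMSO vehicle only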); conditions: E. coli viability, absorbance (OD) growth; at 11.9 µM; stronger effect = higher value
[7] = reduced optical density, T4-challenged addAB+ bacteria – absorbance, E. coli V3065, T4 phage, counter-screen for RecBCD inhibitor project, confirmation (AID 651984;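 active means mean inhibition above the solvent-only control wells' mean plus 3 SD, cut at about 22% in these data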;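 further: higher means less bacterial growth from phage killing when AddAB is blocked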); conditions: E. coli expressing H. pylori AddAB + T4 phage, OD growth; at 11.9 µM; stronger effect = higher value; gene 2 mutant T4, recBCD-deleted host
[8] = StAR promoter reporter inhibitors, counter-screen for LRH-1 inverse agonist project, cell-based, luminescence, high throughput (AID 651611; in the data active means inhibition above about 28%); conditions: StAR promoter luciferase reporter counterscreen, at 3.6 µM, stronger effect = higher value
[9] = molecular target: Nuclear receptor subfamily 5 group A member 2 (Homo sapiens) (UniProt O00482); experiment: NR5A2 activity suppression in reporter cells – cell-based, luminescence, confirmation (AID 651613; in the data active means inhibition above about 42%;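 further: HEK293T cells co-transfected with LRH-1 and StAR promoter luciferase reporter; 0% = vehicle wells and 100% = parental cells lacking receptor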); conditions: cell-based LRH-1 luciferase reporter, inverse agonism; at 3.6 µM; stronger effect = higher value
Nuclear receptor subfamily 5 group A member 2 (Homo sapiens), sequence (O00482 whole entry, looked up): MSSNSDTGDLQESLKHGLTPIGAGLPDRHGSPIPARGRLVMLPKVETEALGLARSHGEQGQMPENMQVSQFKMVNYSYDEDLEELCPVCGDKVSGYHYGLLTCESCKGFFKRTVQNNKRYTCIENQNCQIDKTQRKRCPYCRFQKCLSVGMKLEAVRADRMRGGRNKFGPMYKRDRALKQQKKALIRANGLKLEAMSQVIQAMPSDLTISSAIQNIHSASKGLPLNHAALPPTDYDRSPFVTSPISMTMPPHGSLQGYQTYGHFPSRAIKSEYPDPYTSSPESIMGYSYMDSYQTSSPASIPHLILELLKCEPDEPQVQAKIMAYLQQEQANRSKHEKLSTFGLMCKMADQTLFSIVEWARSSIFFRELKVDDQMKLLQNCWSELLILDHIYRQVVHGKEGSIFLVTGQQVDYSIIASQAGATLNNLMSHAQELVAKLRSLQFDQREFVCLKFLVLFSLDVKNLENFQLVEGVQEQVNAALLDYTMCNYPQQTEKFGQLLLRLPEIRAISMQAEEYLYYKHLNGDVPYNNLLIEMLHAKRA

[10] = molecular target: Steroidogenic factor 1 (Homo sapiens) (UniProt Q13285); experiment: inverse agonism at SF1 nuclear receptor – cell-based, luminescence, high throughput, counter-screen for LRH-1 inverse agonist project (AID 651614; in the data active means inhibition above about 44%;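 further: cells cotransfected with StAR promoter reporter and SF1 expression vector; 0% = vehicle on cells with receptor and 100% = vehicle on cells lacking receptor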); conditions: cell-based SF1 luciferase reporter, at 3.6 µM, stronger effect = higher value
Steroidogenic factor 1 (Homo sapiens), sequence (Q13285 whole entry, looked up, the tested form may be a part): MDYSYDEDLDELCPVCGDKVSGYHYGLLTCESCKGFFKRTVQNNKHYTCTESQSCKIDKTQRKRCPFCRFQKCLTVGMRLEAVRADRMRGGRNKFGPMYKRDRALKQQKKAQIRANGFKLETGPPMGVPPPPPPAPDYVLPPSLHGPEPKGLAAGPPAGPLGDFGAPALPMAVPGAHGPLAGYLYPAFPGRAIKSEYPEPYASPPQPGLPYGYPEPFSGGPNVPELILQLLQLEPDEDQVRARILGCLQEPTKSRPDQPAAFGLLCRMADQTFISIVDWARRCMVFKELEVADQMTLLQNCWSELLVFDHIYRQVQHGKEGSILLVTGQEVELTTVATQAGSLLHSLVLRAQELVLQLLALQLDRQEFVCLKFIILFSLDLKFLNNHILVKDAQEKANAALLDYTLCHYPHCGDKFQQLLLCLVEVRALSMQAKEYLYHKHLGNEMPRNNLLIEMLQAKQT

[11] = compounds suppressing VP16-driven luciferase signal – cell-based, luminescence, high throughput, counter-screen for LRH-1 inverse agonist project (AID 651615; in the data active means inhibition above about 33%); conditions: Gal4-VP16 luciferase reporter cells, at 3.6 µM, stronger effect = higher value
[12] = molecular target: Serine protease HTRA1 (Homo sapiens) (UniProt Q92743); experiment: confirming inhibition of human HTRA1 – biochemical, fluorescence polarization, confirmation (AID 540248;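 active means mean inhibition over three repeats above a set limit taken from the earlier primary screen, cut at about 37% in these data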;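 further: 0% = HTRA1 with DMSO and 100% = wells lacking HTRA1; inhibitors block probe binding so polarization drops and inhibition rises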); conditions: recombinant HTRA1, FP-rhodamine activity-based probe, at 5.96 µM, stronger effect = higher value
[13] = molecular target: Platelet-activating factor acetylhydrolase IB subunit alpha1 (Homo sapiens) (UniProt Q15102); experiment: inhibition of PAF acetylhydrolase 1B subunit 3 – biochemical, fluorescence polarization, human, confirmation (AID 493032;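 active means average inhibition over triplicate runs above the hit cutoff set in the earlier primary screen, cut at about 25% in these data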;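 further: 0% = enzyme with DMSO and 100% = wells lacking PAFAH1B3 protein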); conditions: recombinant PAFAH1B3, FP-Rh activity-based probe, at 3.39 µM, stronger effect = higher value
Platelet-activating factor acetylhydrolase IB subunit alpha1 (Homo sapiens), sequence (Q15102 whole entry, looked up): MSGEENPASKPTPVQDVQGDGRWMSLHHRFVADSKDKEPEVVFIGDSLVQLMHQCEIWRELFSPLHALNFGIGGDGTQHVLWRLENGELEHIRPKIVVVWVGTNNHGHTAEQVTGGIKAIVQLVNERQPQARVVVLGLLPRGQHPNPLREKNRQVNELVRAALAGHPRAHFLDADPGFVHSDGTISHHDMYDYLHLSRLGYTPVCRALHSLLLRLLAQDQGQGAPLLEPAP

[14] = molecular target: Photoreceptor-specific nuclear receptor (Homo sapiens) (UniProt Q9Y5X4); experiment: retest of NR2E3-NCOR disrupting agonists – cell-based, luminescence, CHO-S two-hybrid, confirmation (AID 624378;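 active means average inhibition above a cutoff equal to the mean inhibition of all tested compounds plus one SD, cut at about 70% in these data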;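 further: 0% = DMSO in NR2E3 cells and 100% = DMSO in cells lacking NR2E3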); conditions: CHO-S mammalian two-hybrid NR2E3-NCOR, luciferase luminescence; at 3.98 µM; stronger effect = higher value
Photoreceptor-specific nuclear receptor (Homo sapiens), sequence (Q9Y5X4 whole entry, looked up): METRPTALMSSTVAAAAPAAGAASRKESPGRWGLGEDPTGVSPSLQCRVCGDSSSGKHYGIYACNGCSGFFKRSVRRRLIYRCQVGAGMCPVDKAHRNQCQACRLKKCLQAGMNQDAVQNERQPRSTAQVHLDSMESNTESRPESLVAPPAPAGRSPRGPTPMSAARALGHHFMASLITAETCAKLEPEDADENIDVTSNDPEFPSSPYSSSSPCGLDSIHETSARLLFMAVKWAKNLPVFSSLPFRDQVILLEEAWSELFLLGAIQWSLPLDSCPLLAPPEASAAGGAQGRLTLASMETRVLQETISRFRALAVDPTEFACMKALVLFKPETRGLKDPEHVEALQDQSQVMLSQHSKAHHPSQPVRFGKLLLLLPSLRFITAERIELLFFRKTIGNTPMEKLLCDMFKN

[15] = nonselective effects on VP16 transactivation – cell-based, luminescence, CHO-S, high throughput, counter-screen for NR2E3 agonist project, confirmation (AID 624379;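 active means mean inhibition above a cutoff equal to the average over all tested compounds plus one standard deviation, cut at about 70% in these data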;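 further: 0% = DMSO with VP16-transfected cells and 100% = DMSO with cells lacking VP16; higher means less reporter light so more repression of VP16 activity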); conditions: CHO-S GAL4-VP16 luciferase reporter, at 3.98 µM, stronger effect = higher value
[16] = test system: transactivating tegument protein VP16 (Human herpesvirus 1); experiment: compounds suppressing VP16-driven luciferase signal – cell-based, luminescence, single concentration, counter-screen for SRC2 inhibitor project (AID 652007; in the data active means inhibition above about 36%); conditions: cell-based VP16 transactivation luciferase reporter, at 8.9 µM, stronger effect = higher value
[17] = molecular target: Nuclear receptor coactivator 2 (Homo sapiens) (UniProt Q15596); experiment: inhibition of GAL4-SRC2 driven luciferase expression – cell-based, luminescence, HEK293, triplicate, confirmation (AID 652008;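 active means mean inhibition above 46.5%, the solvent-only control mean plus 3 SD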;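 further: 0% = DMSO-treated cells and 100% = Gossypol at 36 µM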); conditions: HEK293 GAL4-SRC2 luciferase reporter, at 8.9 µM, stronger effect = higher value
Nuclear receptor coactivator 2 (Homo sapiens), sequence (Q15596 whole entry, looked up, the tested form may be a part): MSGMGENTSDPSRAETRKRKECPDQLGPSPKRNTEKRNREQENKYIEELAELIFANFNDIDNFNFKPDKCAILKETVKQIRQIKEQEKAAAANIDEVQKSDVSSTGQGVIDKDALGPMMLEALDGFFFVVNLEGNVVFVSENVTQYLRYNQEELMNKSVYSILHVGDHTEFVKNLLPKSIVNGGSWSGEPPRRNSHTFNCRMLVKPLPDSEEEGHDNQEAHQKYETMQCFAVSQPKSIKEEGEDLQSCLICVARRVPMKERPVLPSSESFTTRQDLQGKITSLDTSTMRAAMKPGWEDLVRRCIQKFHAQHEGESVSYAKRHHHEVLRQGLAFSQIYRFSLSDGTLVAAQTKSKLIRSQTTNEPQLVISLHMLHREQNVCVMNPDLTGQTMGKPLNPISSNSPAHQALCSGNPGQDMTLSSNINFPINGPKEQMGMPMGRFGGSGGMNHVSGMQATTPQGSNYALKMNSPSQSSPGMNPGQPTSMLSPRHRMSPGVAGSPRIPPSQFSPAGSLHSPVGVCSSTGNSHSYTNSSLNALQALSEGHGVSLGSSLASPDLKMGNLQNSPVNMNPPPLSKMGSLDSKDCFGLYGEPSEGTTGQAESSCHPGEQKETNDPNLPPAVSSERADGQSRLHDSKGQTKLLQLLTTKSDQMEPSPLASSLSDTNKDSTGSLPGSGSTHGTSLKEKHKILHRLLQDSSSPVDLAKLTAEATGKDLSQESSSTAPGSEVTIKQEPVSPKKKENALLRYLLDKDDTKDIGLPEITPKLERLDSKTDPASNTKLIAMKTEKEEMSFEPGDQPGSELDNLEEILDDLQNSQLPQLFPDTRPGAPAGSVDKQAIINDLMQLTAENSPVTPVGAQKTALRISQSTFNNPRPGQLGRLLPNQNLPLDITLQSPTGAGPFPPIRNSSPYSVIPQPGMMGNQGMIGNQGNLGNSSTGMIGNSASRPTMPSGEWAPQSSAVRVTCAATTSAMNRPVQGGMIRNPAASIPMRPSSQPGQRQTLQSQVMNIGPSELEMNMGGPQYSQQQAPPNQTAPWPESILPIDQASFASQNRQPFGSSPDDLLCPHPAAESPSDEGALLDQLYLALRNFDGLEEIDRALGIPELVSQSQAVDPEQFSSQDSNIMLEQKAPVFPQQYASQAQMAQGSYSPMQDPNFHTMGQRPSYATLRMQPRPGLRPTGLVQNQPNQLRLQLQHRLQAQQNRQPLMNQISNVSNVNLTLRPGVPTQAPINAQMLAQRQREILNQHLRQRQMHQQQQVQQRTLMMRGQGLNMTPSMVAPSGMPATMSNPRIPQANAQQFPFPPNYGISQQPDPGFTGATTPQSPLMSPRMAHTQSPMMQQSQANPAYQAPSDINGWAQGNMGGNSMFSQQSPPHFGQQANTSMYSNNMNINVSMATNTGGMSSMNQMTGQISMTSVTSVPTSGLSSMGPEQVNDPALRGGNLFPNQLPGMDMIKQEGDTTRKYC

[18] = VP16-driven transactivation reporter suppression – cell-based, luminescence, HEK293, counter-screen for COUP-TFII antagonist project (AID 687007; in the data active means inhibition above about 13%); conditions: HEK293 Gal4-VP16 luciferase reporter, at 8.5 µM, stronger effect = higher value
[19] = molecular target: COUP transcription factor 2 (Homo sapiens) (UniProt P24468); experiment: retest of COUP-TFII reporter suppressors – cell-based, luciferase reporter, HEK293, triplicate, confirmation (AID 687008;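 active means mean inhibition over three repeats above a set limit taken from the earlier primary screen, cut at about 38% in these data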;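 further: 100% = cells given the luciferase reporter alone without the COUP-TF2 vector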); conditions: HEK293 NGFI-A luciferase reporter, luminescence; at 8.5 µM; stronger effect = higher value
COUP transcription factor 2 (Homo sapiens), sequence (P24468 whole entry, looked up): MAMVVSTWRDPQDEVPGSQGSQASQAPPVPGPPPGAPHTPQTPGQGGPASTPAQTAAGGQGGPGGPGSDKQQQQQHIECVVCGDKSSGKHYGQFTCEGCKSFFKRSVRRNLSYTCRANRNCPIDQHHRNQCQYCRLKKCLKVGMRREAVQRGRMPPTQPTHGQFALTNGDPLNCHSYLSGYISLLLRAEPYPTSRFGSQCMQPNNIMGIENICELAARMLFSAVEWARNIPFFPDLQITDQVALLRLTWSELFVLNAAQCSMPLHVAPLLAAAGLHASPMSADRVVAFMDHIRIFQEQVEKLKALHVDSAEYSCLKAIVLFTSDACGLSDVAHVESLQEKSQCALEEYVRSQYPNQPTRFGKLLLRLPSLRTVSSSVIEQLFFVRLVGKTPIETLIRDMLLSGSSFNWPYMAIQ

## COc1cc(SC#N)ccc1N=Cc1c(C)[nH]n(-c2ccc(C)cc2)c1=O
[1]
  inhibition: 29.7% (active)

## O=C(CN1CCCCCC1)Nc1ccc(Br)cc1Br
[1]
  inhibition: 3.01%

## Cc1cccc(NC(=O)Cn2cc(C(=O)c3ccco3)c3ccccc32)c1
[2]
  inhibition: 14.9% (active)
[3]
  inhibition: 10.9% (active)
[4]
  inhibition: 11.8%
[5]
  inhibition: 6.82%
[6]
  inhibition: 11.3%
[7]
  inhibition: 7.23%

## O=C(Nc1ccc(Br)cn1)c1ccc([N+](=O)[O-])o1
[2]
  inhibition: 99.3% (active)
[3]
  inhibition: 11.8% (active)
[4]
  inhibition: 30.2% (active)
[8]
  inhibition: 11%
[9]
  inhibition: 54.7% (active)
[10]
  inhibition: 55.6% (active)
[11]
  inhibition: -5.48%
[5]
  inhibition: 7.78%
[6]
  inhibition: 9.86%
[7]
  inhibition: 81.2% (active)

## Cc1cn(C2C=CC(CO)O2)c(=O)[nH]c1=O (centres undefined)
[2]
  inhibition: 83.8% (active)
[3]
  inhibition: 6.53% (active)
[4]
  inhibition: 42.2% (active)
[5]
  inhibition: 14.1% (active)
[6]
  inhibition: 8.16%
[7]
  inhibition: 54.6% (active)

## C=CCNC(=O)c1cc(-c2ccccc2O)on1
[2]
  inhibition: -1.87%
[3]
  inhibition: 1.86%
[4]
  inhibition: 0.32%

## C/[N+]([O-])=C\c1ccc([N+](=O)[O-])o1
[2]
  inhibition: 101% (active)
[3]
  inhibition: 42.8% (active)
[4]
  inhibition: 99.3% (active)

## COc1cccc2sc(NNC(=O)c3nc4ccccc4s3)nc12
[12]
  inhibition: 130% (active)

## COc1ccc(C(=O)COC(=O)c2ccc([N+](=O)[O-])s2)cc1OC
[13]
  inhibition: 13.3%

## CCOC(=O)c1ccc(NC(=O)Cn2cnc3cc(C)c(C)cc32)cc1
[2]
  inhibition: 24.2% (active)
[3]
  inhibition: 18.4% (active)
[4]
  inhibition: 21.4%
[14]
  inhibition: 96% (active)
[15]
  inhibition: 87.5% (active)
[5]
  inhibition: 13.5% (active)
[6]
  inhibition: 14.5%
[7]
  inhibition: 21.8% (active)
[16]
  inhibition: 19.5%
[17]
  inhibition: 36.7%
[18]
  inhibition: 8.87%
[19]
  inhibition: 62.9% (active)

## ON=C1/C(=N\O)CC2(C/C1=N/O)OCCO2
[13]
  inhibition: 27.1% (active)
[5]
  inhibition: 1.75%
[6]
  inhibition: 4.59%
[7]
  inhibition: -10.8%

## COc1c(N2CCN(C(=S)Nc3ccccc3F)C(C)C2)c(F)cc2c(=O)c(C(=O)O)cn(C3CC3)c12 (centres undefined)
[2]
  inhibition: 102% (active)
[3]
  inhibition: 100% (active)
[4]
  inhibition: 101% (active)
[5]
  inhibition: 102% (active)
[6]
  inhibition: 103% (active)
[7]
  inhibition: 101% (active)

## CCN1CCN(C(c2cccnc2)c2cc(Cl)c3cccnc3c2O)CC1 (centres undefined)
[12]
  inhibition: 67.8% (active)

## CN1C(c2ccc(F)cc2)=CS/C1=C(/C#N)c1nnc2n1-c1ccccc1SC2
[13]
  inhibition: 20.9%

## CC(=O)N(O)CCCCCNC(=O)CCC(=O)N(O)CCCCCNC(=O)CCC(=O)N(O)CCCCCNC(=O)CCC(=O)O
[2]
  inhibition: 13.8% (active)
[3]
  inhibition: 14.4% (active)
[4]
  inhibition: 2.8%
[5]
  inhibition: 7.53%
[6]
  inhibition: 11.4%
[7]
  inhibition: 12.5%

## CC1CCCN(C(=O)c2ccc3c(c2)C(=O)N(CCC2=CCCCC2)C3=O)C1 (centres undefined)
[2]
  inhibition: -4.68%
[3]
  inhibition: -0.96%
[4]
  inhibition: -2.15%

## COc1cccc(Cn2cc(/C=N/NC(=O)c3cc(O)cc(O)c3)c3ccccc32)c1
[13]
  inhibition: 17.6%

## Oc1c(CN2CCCC2)cc(COCc2ccccc2)c2cccnc12
[12]
  inhibition: 80% (active)

## CN1CCN(c2cc3c(cc2F)c(=O)c(C(=O)O)cn3CCF)CC1
[2]
  inhibition: 103% (active)
[3]
  inhibition: 102% (active)
[4]
  inhibition: 103% (active)
[5]
  inhibition: 103% (active)
[6]
  inhibition: 103% (active)
[7]
  inhibition: 102% (active)

## COc1ccc(C(=O)c2oc3ccc(Br)cc3c2NC(C)=O)cc1
[2]
  inhibition: -2.85%
[3]
  inhibition: -1.5%
[4]
  inhibition: -3.05%

## O=C(CN1CCN(S(=O)(=O)c2cc(Cl)ccc2Cl)CC1)c1ccc(O)c(O)c1
[12]
  inhibition: 45.3% (active)

## COC(=O)N/N=C/c1c[n+]([O-])c2ccccc2[n+]1[O-]
[2]
  inhibition: 94.5% (active)
[3]
  inhibition: 27.4% (active)
[4]
  inhibition: 83.4% (active)
[5]
  inhibition: 23.1% (active)
[6]
  inhibition: 28% (active)
[7]
  inhibition: 91.8% (active)

## Cc1cc(-c2csc(N)n2)c(C)n1Cc1ccccc1
[12]
  inhibition: 30.6%

## O=C1c2ccccc2NC(c2ccc(-c3cccc(Cl)c3)o2)N1O (centres undefined)
[2]
  inhibition: 17.5% (active)
[3]
  inhibition: 18.4% (active)
[4]
  inhibition: 13.2%
[5]
  inhibition: 13.7% (active)
[6]
  inhibition: 16.7%
[7]
  inhibition: 18.9%

## COc1ccc(NC(=O)ON=C2c3ccccc3-c3ccccc32)cc1
[13]
  inhibition: 29% (active)

## O=C(Cn1c(=O)sc2ccccc21)Nc1nc2c(s1)CCCC2
[2]
  inhibition: 2.31%
[3]
  inhibition: 4.07% (active)
[4]
  inhibition: 3.15%

## O=C(CSc1ccc(-c2ccccn2)nn1)Nc1ccccc1
[2]
  inhibition: 5.71%
[3]
  inhibition: 6.8% (active)
[4]
  inhibition: 5%
[5]
  inhibition: 2.01%
[6]
  inhibition: 1.79%
[7]
  inhibition: 11.1%

## Cc1ccc(C)c(NC(=O)NNC(=O)c2ccc3ccccc3c2O)c1
[13]
  inhibition: 40.5% (active)

## CC(C)(C)NC(=O)COC(=O)c1cc(Cl)ccc1[N+](=O)[O-]
[2]
  inhibition: -4.38%
[3]
  inhibition: 0.98%
[4]
  inhibition: -3.45%
